Results taken from paper PMC11006913.

Assays:
Test in all cases: PBM; 200 nM protein, PBS
Details in all cases: dsDNA, one strand shown
HOXB4 [1] = target: HOXB4 (Homo sapiens, UniProt P17483 148-234)
HOXA4 [2] = target: HOXA4 (Homo sapiens, UniProt Q00056 201-287, W262R)
HOXA2 [3] = target: HOXA2 (Homo sapiens, UniProt O43364 129-215, R185T)
HOXA4 [4] = target: HOXA4 (Homo sapiens, UniProt Q00056 201-287, R217L)
HOXB4 [5] = target: HOXB4 (Homo sapiens, UniProt P17483 148-234, V174I)
HOXA2 [6] = target: HOXA2 (Homo sapiens, UniProt O43364 129-215, R185K)
Chain of HOXA2 (Homo sapiens, UniProt O43364 129-215, R185K) (O43364 129-215 R185K): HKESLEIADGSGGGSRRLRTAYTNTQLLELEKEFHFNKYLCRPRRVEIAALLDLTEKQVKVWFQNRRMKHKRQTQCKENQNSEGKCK

HOXA4 [7] = target: HOXA4 (Homo sapiens, UniProt Q00056 201-287)
Chain of HOXA4 (Homo sapiens, UniProt Q00056 201-287) (Q00056 201-287): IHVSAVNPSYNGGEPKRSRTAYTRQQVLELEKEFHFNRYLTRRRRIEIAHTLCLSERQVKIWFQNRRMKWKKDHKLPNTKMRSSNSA

VAX1 [8] = target: VAX1 (Homo sapiens, UniProt Q5SQQ9 86-172, T142I)
Chain of VAX1 (Homo sapiens, UniProt Q5SQQ9 86-172, T142I) (Q5SQQ9 86-172 T142I): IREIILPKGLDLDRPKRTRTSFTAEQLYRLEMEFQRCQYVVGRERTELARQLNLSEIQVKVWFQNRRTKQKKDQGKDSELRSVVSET

HOXA2 [9] = target: HOXA2 (Homo sapiens, UniProt O43364 129-215, Y150S)
Chain of HOXA2 (Homo sapiens, UniProt O43364 129-215, Y150S) (O43364 129-215 Y150S): as the sequence (O43364 129-215 R185K) above, with Y22S, K57R counted along it

HOXA4 [10] = target: HOXA4 (Homo sapiens, UniProt Q00056 201-287, W262F)
Chain of HOXA4 (Homo sapiens, UniProt Q00056 201-287, W262F) (Q00056 201-287 W262F): as the sequence (Q00056 201-287) above, with W62F counted along it

HOXA2 [11] = target: HOXA2 (Homo sapiens, UniProt O43364 129-215)
Chain of HOXA2 (Homo sapiens, UniProt O43364 129-215) (O43364 129-215): as the sequence (O43364 129-215 R185K) above, with K57R counted along it

VAX1 [12] = target: VAX1 (Homo sapiens, UniProt Q5SQQ9 86-172)
Chain of VAX1 (Homo sapiens, UniProt Q5SQQ9 86-172) (Q5SQQ9 86-172): as the sequence (Q5SQQ9 86-172 T142I) above, with I57T counted along it

VAX1 [13] = target: VAX1 (Homo sapiens, UniProt Q5SQQ9 86-172, K157R)
Chain of VAX1 (Homo sapiens, UniProt Q5SQQ9 86-172, K157R) (Q5SQQ9 86-172 K157R): as the sequence (Q5SQQ9 86-172 T142I) above, with I57T, K72R counted along it

Chain of HOXB4 (Homo sapiens, UniProt P17483 148-234, V174I) (P17483 148-234 V174I): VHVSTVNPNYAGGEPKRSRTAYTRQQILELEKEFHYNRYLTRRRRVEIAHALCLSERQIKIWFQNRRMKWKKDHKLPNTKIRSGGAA
Chain of HOXA4 (Homo sapiens, UniProt Q00056 201-287, R217L) (Q00056 201-287 R217L): as the sequence (Q00056 201-287) above, with R17L counted along it
Chain of HOXB4 (Homo sapiens, UniProt P17483 148-234) (P17483 148-234): as the sequence (P17483 148-234 V174I) above, with I27V counted along it
Chain of HOXA4 (Homo sapiens, UniProt Q00056 201-287, W262R) (Q00056 201-287 W262R): as the sequence (Q00056 201-287) above, with W62R counted along it
Chain of HOXA2 (Homo sapiens, UniProt O43364 129-215, R185T) (O43364 129-215 R185T): as the sequence (O43364 129-215 R185K) above, with K57T counted along it

| Sequence | binding signal (HOXB4 [1]) | binding signal (HOXA4 [2]) | binding signal (HOXA2 [3]) | binding signal (HOXA4 [4]) | binding signal (HOXB4 [5]) | binding signal (HOXA2 [6]) | binding signal (HOXA4 [7]) | binding signal (VAX1 [8]) | binding signal (HOXA2 [9]) | binding signal (HOXA4 [10]) | binding signal (HOXA2 [11]) | binding signal (VAX1 [12]) | binding signal (VAX1 [13]) |
| --- | --- | --- | --- | --- | --- | --- | --- | --- | --- | --- | --- | --- | --- |
| ATAATGAT | 13.2 upbm affinity estimate (log intensity, higher = more binding, comparable within an allelic series) | 10.6 upbm affinity estimate (log intensity, higher = more binding, comparable within an allelic series) | 12.1 upbm affinity estimate (log intensity, higher = more binding, comparable within an allelic series) | 12.2 upbm affinity estimate (log intensity, higher = more binding, comparable within an allelic series) | 13.8 upbm affinity estimate (log intensity, higher = more binding, comparable within an allelic series) | 13.1 upbm affinity estimate (log intensity, higher = more binding, comparable within an allelic series) | 13.9 upbm affinity estimate (log intensity, higher = more binding, comparable within an allelic series) | 12.3 upbm affinity estimate (log intensity, higher = more binding, comparable within an allelic series) | 10.9 upbm affinity estimate (log intensity, higher = more binding, comparable within an allelic series) | 11.5 upbm affinity estimate (log intensity, higher = more binding, comparable within an allelic series) | 12.1 upbm affinity estimate (log intensity, higher = more binding, comparable within an allelic series) |  |  |
| CCGGACCA | 7.72 upbm affinity estimate (log intensity, higher = more binding, comparable within an allelic series) |  |  |  | 7.8 upbm affinity estimate (log intensity, higher = more binding, comparable within an allelic series) |  |  |  |  |  |  |  |  |
| ACCGTGGG | 7.69 upbm affinity estimate (log intensity, higher = more binding, comparable within an allelic series) |  |  |  | 7.68 upbm affinity estimate (log intensity, higher = more binding, comparable within an allelic series) |  |  |  |  |  |  |  |  |
| TAATGATA | 13.4 upbm affinity estimate (log intensity, higher = more binding, comparable within an allelic series) | 10.5 upbm affinity estimate (log intensity, higher = more binding, comparable within an allelic series) | 12.2 upbm affinity estimate (log intensity, higher = more binding, comparable within an allelic series) | 12.2 upbm affinity estimate (log intensity, higher = more binding, comparable within an allelic series) | 14.1 upbm affinity estimate (log intensity, higher = more binding, comparable within an allelic series) | 13.2 upbm affinity estimate (log intensity, higher = more binding, comparable within an allelic series) | 13.9 upbm affinity estimate (log intensity, higher = more binding, comparable within an allelic series) | 12.5 upbm affinity estimate (log intensity, higher = more binding, comparable within an allelic series) | 11 upbm affinity estimate (log intensity, higher = more binding, comparable within an allelic series) | 11.6 upbm affinity estimate (log intensity, higher = more binding, comparable within an allelic series) | 12.3 upbm affinity estimate (log intensity, higher = more binding, comparable within an allelic series) | 12.7 upbm affinity estimate (log intensity, higher = more binding, comparable within an allelic series) | 12.3 upbm affinity estimate (log intensity, higher = more binding, comparable within an allelic series) |
| CAGACCCC | 7.56 upbm affinity estimate (log intensity, higher = more binding, comparable within an allelic series) |  |  |  | 7.7 upbm affinity estimate (log intensity, higher = more binding, comparable within an allelic series) |  |  | 7.15 upbm affinity estimate (log intensity, higher = more binding, comparable within an allelic series) |  |  |  | 6.95 upbm affinity estimate (log intensity, higher = more binding, comparable within an allelic series) | 6.94 upbm affinity estimate (log intensity, higher = more binding, comparable within an allelic series) |
| ATCATTAC | 13.1 upbm affinity estimate (log intensity, higher = more binding, comparable within an allelic series) | 10.4 upbm affinity estimate (log intensity, higher = more binding, comparable within an allelic series) |  | 12 upbm affinity estimate (log intensity, higher = more binding, comparable within an allelic series) | 13.8 upbm affinity estimate (log intensity, higher = more binding, comparable within an allelic series) |  | 13.6 upbm affinity estimate (log intensity, higher = more binding, comparable within an allelic series) |  |  | 11.2 upbm affinity estimate (log intensity, higher = more binding, comparable within an allelic series) |  |  |  |
| CAGGCCCC | 7.68 upbm affinity estimate (log intensity, higher = more binding, comparable within an allelic series) | 9.66 upbm affinity estimate (log intensity, higher = more binding, comparable within an allelic series) |  | 9.56 upbm affinity estimate (log intensity, higher = more binding, comparable within an allelic series) | 7.6 upbm affinity estimate (log intensity, higher = more binding, comparable within an allelic series) |  | 9.7 upbm affinity estimate (log intensity, higher = more binding, comparable within an allelic series) |  |  | 9.81 upbm affinity estimate (log intensity, higher = more binding, comparable within an allelic series) |  |  |  |
| ATTAATCA | 13.2 upbm affinity estimate (log intensity, higher = more binding, comparable within an allelic series) | 10.6 upbm affinity estimate (log intensity, higher = more binding, comparable within an allelic series) | 12.6 upbm affinity estimate (log intensity, higher = more binding, comparable within an allelic series) | 12.1 upbm affinity estimate (log intensity, higher = more binding, comparable within an allelic series) | 13.9 upbm affinity estimate (log intensity, higher = more binding, comparable within an allelic series) | 13.3 upbm affinity estimate (log intensity, higher = more binding, comparable within an allelic series) | 13.6 upbm affinity estimate (log intensity, higher = more binding, comparable within an allelic series) |  |  | 11.4 upbm affinity estimate (log intensity, higher = more binding, comparable within an allelic series) |  |  |  |
